Source: PubChem BioAssay
Sampled rows, rich in hits. Any-hit rate of the full collection: about 4.1%.
ssDAF12 agonist = S. stercoralis DAF-12 activation, primary screen. 370,000 tested, 1% active. activation, % at 6.8 µM. HEK293 ssDAF-12/GRIP1 lit1-tk-luc reporter, luminescence; % of 3 µM dafachronic acid response;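 active = activation above the mean over all tested compounds plus 3 SD, cut at about 0.9% in these data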
DAX1 inh-1 = blocks DAX1 repression of SF-1 activated StAR promoter | inhibition, % at 6.8 µM | HEK293T StAR-luciferase reporter, SF-1/DAX-1 repression relief | 370,000 tested, 1.1% active;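 active = inhibition above the mean over all tested compounds plus 3 SD, cut at about 3.6% in these data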;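 note: higher inhibition means more luminescence from relief of DAX-1 repression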
DAX1 inh-2 = inhibitors of human orphan nuclear receptor DAX1 (NR0B1). P51843. HEK293 Gal4-DAX1 luciferase reporter, luminescence. inhibition, % at 6.75 µM. 340,000 tested, 0.99% active. AID 504766;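 active = inhibition above the mean over all tested compounds plus 3 SD, cut at about 4.2% in these data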;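 note: inhibition shows as a rise in luminescence from relieved DAX1 repression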
Target sequence (P51843 207-470 limits assumed): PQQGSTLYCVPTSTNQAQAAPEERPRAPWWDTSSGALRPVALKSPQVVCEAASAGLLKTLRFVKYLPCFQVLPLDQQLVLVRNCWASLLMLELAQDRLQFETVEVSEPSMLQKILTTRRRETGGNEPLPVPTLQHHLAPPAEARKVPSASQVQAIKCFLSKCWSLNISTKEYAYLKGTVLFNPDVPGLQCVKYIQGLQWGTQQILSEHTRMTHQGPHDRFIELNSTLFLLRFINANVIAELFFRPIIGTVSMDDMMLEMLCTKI
hcDAF12 agonist = activators of H. contortus DAF-12 nuclear receptor; HEK293 hcDAF-12 lit1-tk-luc reporter, luminescence; 0% DMSO, 100% Δ7-dafachronic acid; activation, % at 6.8 µM; 370,000 tested, 1.4% active;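 active = activation above the mean of all tested compounds plus 3 SD, cut at about 5.5% in these data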
hgDAF12 agonist = activates the H. glycines DAF-12 receptor ligand-binding domain; HEK293 GAL4-hgDAF12 UAS-luciferase reporter, agonist luminescence; normalized to butyrate control; activation, % at 6.8 µM; 370,000 tested, 1.8% active; AID 687014;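 active = activation above a cutoff set at the mean of all screened compounds plus 3 SD, cut at about 10% in these data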
DAX1 conf = confirmation of human DAX1 (NR0B1) inhibitors; 2,400 tested, 87% active; inhibition, % at 6.8 µM; HEK293T StAR-promoter luciferase reporter, SF-1/DAX-1 repression; shares compounds with DAX1 inh-1; AID 652134;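 active = inhibition above the average of every tested compound plus 3 SD, cut at about 3.8% in these data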;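 note: active compounds raise luminescence by relieving repression of the StAR reporter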
SF1 mutant ctr = nonselective inhibitor or artifact in SF-1 mutant DAX1 counter-screen. HEK293 StAR-luciferase, SF-1 AF2 mutant, luminescence. inhibition, % at 6.8 µM. 2,400 tested, 78% active. AID 652136. shares compounds with DAX1 inh-1;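 active = inhibition above the mean of all tested compounds plus 3 SD, cut at about 3% in these data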
LXRb hcDAF ctr = counter-screen for hcDAF-12 agonists: agonists of human LXR-beta. HEK293 Gal4-LXR tk-luc reporter, luminescence, 24 h; normalized: DMSO 0%, positive control 100%. shares compounds with hcDAF12 agonist. 3,400 tested, under 10 active. activation, % at 6.8 µM;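 active = mean percent activation of the reporter above a cutoff set as the average over tested compounds plus their standard deviation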
Target sequence (P55055 whole entry, looked up, the tested form may be a part): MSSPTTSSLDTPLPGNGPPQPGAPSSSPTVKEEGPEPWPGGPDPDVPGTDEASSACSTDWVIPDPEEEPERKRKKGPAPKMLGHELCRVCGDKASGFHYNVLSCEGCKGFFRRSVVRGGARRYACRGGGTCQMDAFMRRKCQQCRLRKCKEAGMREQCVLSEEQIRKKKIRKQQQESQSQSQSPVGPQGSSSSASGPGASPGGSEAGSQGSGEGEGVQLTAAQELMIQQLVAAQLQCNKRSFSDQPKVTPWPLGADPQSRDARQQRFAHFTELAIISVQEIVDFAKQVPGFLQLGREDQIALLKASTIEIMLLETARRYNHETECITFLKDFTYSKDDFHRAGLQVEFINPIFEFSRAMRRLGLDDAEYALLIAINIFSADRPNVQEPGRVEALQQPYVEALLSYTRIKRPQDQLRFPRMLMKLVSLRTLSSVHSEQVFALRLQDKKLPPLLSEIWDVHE
hcDAF12 conf = hcDAF-12 agonism, confirmation assay | shares compounds with hcDAF12 agonist | HEK293 hcDAF-12 lit1-tk-luc reporter, luminescence; % of Δ7-dafachronic acid response | activation, % at 6.8 µM | 3,400 tested, 61% active | AID 743032;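 active = mean activation across triplicate tests above the threshold derived from the earlier primary screen, cut at about 5.5% in these data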
hgDAF12 conf = confirmation of H. glycines DAF-12 agonists; 3,300 tested, 80% active; HEK293 GAL4-hgDAF12 luciferase reporter, agonist mode; percent of butyrate response; AID 743050; activation, % at 6.8 µM; shares compounds with hgDAF12 agonist;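 active = mean activation over triplicate wells above the hit cutoff derived from the earlier primary screen, cut at about 11% in these data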
LXRb DAF12 ctr = activates human LXR-beta, counter-screen for DAF-12 agonists; shares compounds with hgDAF12 agonist; HEK293 Gal4-LXR luciferase reporter, 24 h; activation, % at 6.8 µM; 3,300 tested, under 10 active; AID 743051;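 active = mean activation of the triplicate above a set limit carried over from the primary screen, none filed active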
Hits are given with their value; 0 = inactive; - = no result shown.

SMILES	ssDAF12 agonist	DAX1 inh-1	DAX1 inh-2	hcDAF12 agonist	hgDAF12 agonist	DAX1 conf	SF1 mutant ctr	LXRb hcDAF ctr	hcDAF12 conf	hgDAF12 conf	LXRb DAF12 ctr
Nc1nn(-c2cccc(F)n2)cc1-c1ccccc1	1.1	4.6	0	11	17	12	3.7	0	9.3	19	0
O=C(c1ccccc1)c1coc(-c2ccccc2)c1	0	7.5	0	0	14.2	14.4	5.0	-	-	20.6	0
Cn1c(=O)n(CCOc2ccc([N+](=O)[O-])cc2)c2ccccc21	0	0	0	0	0	-	-	-	-	-	-
CCOC(=O)c1sc(NC(=O)Nc2ccccc2Cl)cc1C	1.1	7.8	0	15	20	14	7.5	0	6.1	24	0
CC1(C)CC(=O)C(C=Nc2ccccc2)=C(O)C1	0	0	0	0	0	-	-	-	-	-	-
Clc1ccc(CSc2nc3ccncc3[nH]2)cc1	0	8.4	0	5.9	18.6	12.0	5.9	-	-	19.4	0
Cc1ccn2cc(-c3cc4ccccc4oc3=O)nc2c1	1.7	12.2	0	11.4	24.0	12.2	4.7	0	6.9	12.2	0
CC[C@]12c3[nH]c4cc(-c5ccco5)ccc4c3CCN1C(=O)[C@@H](CC(=O)NCc1ccco1)C[C@@H]2C(=O)N1CCN(C(=O)c2ccco2)CC1	0	0	0	0	0	-	-	-	-	-	-
Cc1ccc(NC(=S)c2ccc(N(C)C)cc2)cc1	0	5.6	0	0	13.6	13.0	7.8	-	-	17.5	0
Nn1c(=O)[nH]c2c([nH]c3ccccc32)c1=O	0	0	0	0	0	-	-	-	-	-	-
O=C(NCCSc1ccccn1)c1ccc(Cl)cc1Cl	0	7.3	0	0	15.2	10.6	6.6	-	-	18.3	0
C/C(CC(=O)Nc1ccccn1)=N\NC(=O)c1ccc2ccccc2c1	0	0	0	0	0	-	-	-	-	-	-
CCN(CC)S(=O)(=O)c1ccc(N2CC(C(=O)NC3(C)CCS(=O)(=O)C3)CC2=O)cc1 (centres undefined)	0	0	0	0	0	-	-	-	-	-	-
COc1cccc(-c2cc(C(=O)N3CCCCCC3)no2)c1	0	9.6	0	8.1	18.2	17.5	7.3	0	6.7	17.9	0
COc1ccc(-c2nn(CCC#N)cc2C(=O)Nc2cccc(C(=O)O)c2)cc1[N+](=O)[O-]	0	0	0	0	0	-	-	-	-	-	-
CCS(=O)(=O)Nc1cc(-c2nc3cccnc3s2)ccc1C	0	6.4	0	8.3	21.5	8.9	7.7	0	5.6	15.7	0
Cc1cccc(-n2ncc3c(NCc4cccnc4)ncnc32)c1	0	4.7	0	0	13	8.1	4.2	-	-	12	0
Nc1ccc(-c2nc3ccc(N)cc3s2)cc1	1.1	0	0	7.5	19	-	-	0	8.3	16	0
C[C@H]1[C@@H](OC(=O)NCc2ccc(Cl)cc2)CC[C@@]23CCCN2C(=O)CCC[C@@H]13	0	-	-	0	0	-	-	-	-	-	-
CC(C)N1Cc2nnn(Cc3ccccc3)c2-c2cc(N3CCCC3)ccc2S1(=O)=O	0	0	-	0	0	-	-	-	-	-	-
O=C(O)CCSc1ncnc2sc(-c3ccccc3)cc12	0	0	0	0	0	-	-	-	-	-	-
COc1ccccc1C=C1CCc2ccccc2C1=O	0	8.6	-	7.2	18.0	3.9	0	0	7.5	13.4	0
Cc1cc(C)nc(NC(=S)NC(=O)c2ccccc2F)n1	0	0	-	0	0	-	-	-	-	-	-
OC[C@H]1O[C@@H](c2nc(-c3nc(-c4ccc(F)cc4)no3)cs2)[C@H](O)[C@@H]1O	0	9.8	-	0	13	13	7.2	-	-	16	0
Cc1ccsc1C(=O)Nc1ccc(O)c(-c2nc3ccccc3s2)c1	0	0	0	0	0	-	-	-	-	-	-
SMILES	ssDAF12 agonist	DAX1 inh-1	DAX1 inh-2	hcDAF12 agonist	hgDAF12 agonist	DAX1 conf	SF1 mutant ctr	LXRb hcDAF ctr	hcDAF12 conf	hgDAF12 conf	LXRb DAF12 ctr
O=C(NNC(=S)Nc1ccc(F)cc1F)c1ccco1	0	0	0	0	0	-	-	-	-	-	-
COc1ccc(OCC(=O)Nc2c(C)ccc3nsnc23)cc1	0	0	0	0	0	-	-	-	-	-	-
CCc1ccc(NC(=O)c2onc(C)c2Cl)cc1	2.2	7.7	4.5	17	29	13	11	0	18	22	0
COc1cccc2sc(N(C)c3ccccc3)nc12	0	4.6	0	6.5	13	11	6.4	-	-	15	0
CC(=Nc1ccccc1)c1sc2ccccc2c1O	2.1	0	0	20	17	-	-	0	11	26	0
CC(C)c1ccc(NC(=O)c2cccnc2)cc1	0	0	0	0	0	-	-	-	-	-	-
Cc1cc(N)n2nc(-c3ccccc3)cc2n1	1.7	5.8	0	12.4	20.1	16.4	8.2	0	6.9	18.9	0
Cc1ccc(C)c(NC(=O)[C@@H]2CCCN2S(=O)(=O)c2cccc3cccnc23)c1	0	-	-	0	0	-	-	-	-	-	-
O=C(CSc1nnc(-c2ccccn2)n1-c1ccccc1)c1ccc(F)cc1	0	0	-	0	0	-	-	-	-	-	-
CCN(CC(=O)Nc1ccccc1-c1ccccc1)Cc1nc2ccccc2c(=O)[nH]1	0	0	0	0	0	-	-	-	-	-	-
CCCc1ccc(OCc2ccc(C(=O)N/N=C/c3cccnc3)o2)cc1	0	5.9	0	0	14.2	6.9	4.3	-	-	16.6	0
O=c1cc(-c2ccccc2)oc2cc(O)cc(O)c12	0	5.7	0	0	15.0	9.2	0	-	-	12.9	0
Cc1ncc(C(=O)Nc2ccccc2)[nH]1	0	4.7	0	0	20.8	11.1	6.9	-	-	12.8	0
O=C(c1cc(-c2cccc(O)c2)on1)N1CCCCC1	0	8.8	0	6.9	21.9	14.0	7.1	0	0	14.3	0
CC(C)N1CCN(Cc2cccc(-c3ccco3)c2)CC1CCO (centres undefined)	0	0	0	0	0	-	-	-	-	-	-
O=C(COC(=O)C1CCN(S(=O)(=O)c2cc([N+](=O)[O-])ccc2Cl)CC1)Nc1ncc(Cl)cc1Cl	0	0	0	0	0	-	-	-	-	-	-
Cn1c(-c2ccccc2)c(/C=N/NC(=O)c2ccc(O)cc2)c2ccccc21	0	4.5	8.7	0	14.3	12.0	7.6	-	-	21.9	0
Cc1ccc(-c2nnc(SCC(=O)N3CCCC3)o2)cc1	0	0	0	0	0	-	-	-	-	-	-
